Laboratory results from PubChem BioAssay (NCI).
Compounds without any hit were thinned out: in the full panel of roughly 83,000, 20% have a hit.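 96-well plates, one dose, 48 hours. Percent growth reported; active if below 10.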 Unmarked numbers belong to inactive results. Calls of active or inactive are those of the source.

Columns and labels:
Assay in all cases: NCI-60 one-dose screen, 48 h (100 = growth as untreated, 0 = no growth, -100 = all killed)
Conditions in all cases: 10 µM unless noted
[1] = tested on: HCT-15 colon
[2] = tested on: HT29 colon
[3] = tested on: SNB-75 CNS
[4] = tested on: SNB-19 CNS
[5] = tested on: U251 CNS
[6] = tested on: PC-3 prostate
[7] = tested on: SK-MEL-5 melanoma
[8] = tested on: UACC-62 melanoma
[9] = tested on: LOX IMVI melanoma
[10] = tested on: SK-MEL-28 melanoma
[11] = tested on: SK-MEL-2 melanoma
[12] = tested on: EKVX NSCLC
[13] = tested on: SN12C renal
[14] = tested on: UO-31 renal
[15] = tested on: TK-10 renal
[16] = tested on: ACHN renal
[17] = tested on: CAKI-1 renal
[18] = tested on: A498 renal
[19] = tested on: CCRF-CEM leukemia
[20] = tested on: MOLT-4 leukemia

Compound	growth [1]	growth [2]	growth [3]	growth [4]	growth [5]	growth [6]	growth [7]	growth [8]	growth [9]	growth [10]	growth [11]	growth [12]	growth [13]	growth [14]	growth [15]	growth [16]	growth [17]	growth [18]	growth [19]	growth [20]
Clc1ccc(-c2nc3ccc(-c4nnc(SCc5ccccc5)o4)cc3[nH]2)cc1	-28.9% (active)	41.5%	40.4%	27%	-8.55% (active)	25.1%	20.9%	37.7%	4.07% (active)	58.3%	75.3%	-24.4% (active)	-57.9% (active)	49.3%	90.6%	45%	37.5%	112%	34.1%	27.7%
C[C@H](NC(=O)c1ccc2c(-c3ccc(C(F)(F)F)cc3)cccc2c1)c1ccccn1	20.4%	26.6%	87.3%	42%	42.3%	34.2%	34.7%	60.3%	43.7%	74.6%	67.2%	22.8%	42%	13.6%	42.6%	41.1%	38.8%	72.5%	38.6%	19.4%
Cn1cc(-c2cc(N)n3nc(-c4c[nH]c5ccc(F)cc45)cc3n2)c2cccnc21	-52.3% (active)	-70.1% (active)	-48.5% (active)	-24.8% (active)	-84.7% (active)	-45.3% (active)	-98.4% (active)	-93.6% (active)	-97.9% (active)	-92.6% (active)	86.8%	-64.9% (active)	-80.6% (active)	-75.8% (active)	-68.7% (active)	-93.8% (active)	-70.7% (active)	-74.8% (active)	-34.6% (active)	-30.1% (active)
COc1ccccc1Nc1nnc(-c2c[nH]c3ccccc23)o1	11.5%	7.44% (active)	44%	43.4%	4.61% (active)	16.4%	-32.7% (active)	22.9%	7.77% (active)	49.2%	-13.6% (active)	10.2%	14.5%	32.5%	22.8%	23.1%	22%	81.9%	8.16% (active)	1.78% (active)
COc1ccc(-c2cc(C(=O)N=Nc3c(O)[nH]c4ccc(Cl)cc34)c3ccccc3n2)cc1	-42.2% (active)	-17.3% (active)	62.9%	23.5%	-64.1% (active)	48%	93%	73.2%	-29.8% (active)	-6.34% (active)	63.4%	21.3%	51.4%	80.6%	116%	-6.95% (active)	44.6%	148%	85.7%	68.8%
COc1ccc(-c2nc3ccccc3n2CC(=O)N=Nc2c(O)[nH]c3ccc(OC)cc23)cc1	43.7%	0.298% (active)	73%	95.1%	96.6%	64.8%	22.9%	81.6%	56.8%	81.2%	23.9%	77.8%	58.7%	68.5%	43.8%	10.1%	-53.5% (active)	88.3%	62.9%	35.8%
C/C(=N\Nc1ccc(S(N)(=O)=O)cc1)c1cnn(-c2cc(=O)[nH]c3ccc(Br)cc23)c1C	91.2%	98.8%	22%	46%	37.9%	58.3%	55%	11.4%	38.2%	34.7%	20%	72.1%	61.2%	54.8%	146%	81%	76.7%	115%	8.23% (active)	18.5%
